Experimental data from PubChem BioAssay AID686978 (National Center for Advancing Translational Sciences (NCATS), 2013).
“And” between values parts separate entries of the source, which are not always exact repeats. Equal values may be shown once. About 64,000 (15%) of roughly 420,000 compounds were called active. Inconclusive results (about 27%) are left out. Calls come from the whole dose curve; as a rule, active = well fitted inhibition curve with a large enough effect; inconclusive = small, poorly fitted or top-dose-only effect; inactive = flat fitted curve, though single readings scatter. The list is a sample of the results. The source holds several records for some structures; these can differ, active in one and inactive in another.

assay: qHTS for Inhibitors of human tyrosyl-DNA phosphodiesterase 1 (TDP1): qHTS in cells in absence of CPT; details: DT40 Tdp1-/- hTDP1 cells, no CPT, ATP luminescence, 48 h; activity change, negative = growth inhibition: at 46.2 µM (top of the series); note: nearly all actives have a fitted effect of over 55% in size
Summary of the method: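 No-CPT arm: Tdp1-/-;hTDP1 DT40 cells (400/well) plus compounds, incubated ≥48 hr at 37 °C. Readout CellTiter-Glo luminescence.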
% is set by controls: 0 for no effect and ±100 for the full control effect; potency is the fitted concentration of half-maximal effect.

Row | Compound | activity change, negative = growth inhibition | Potency
1 | CCO[C@@H]1OC(C(=O)N2CCOCC2)=C[C@H](C)[C@H]1CCCO | -6.76% (inactive) | –
2 | CCCCCc1c(-c2cccc(Br)c2)ncn1CCc1ccccc1OC | – | 18.4 µM (active)
3 | Cc1nnnn1/C(=C\c1ccccc1)C(=O)OCC(=O)N1CC2(C)CC1CC(C)(C)C2 (configuration not stated) | – | 14.6 µM (active)
4 | O=C(Nc1ccc(NC(=O)c2cccs2)cn1)c1ccco1 | -24% (inactive) | –
5 | Cc1nc2cc(S(=O)(=O)C(F)(F)F)ccc2s1 | -6.85% (inactive) | –
6 | COCCCN(C(=O)Cn1ncc2c(=O)oc3ccc(C)cc3c21)C(C)c1ccncc1 (configuration not stated) | -2.45% (inactive) | –
7 | COc1ccc(-c2ccc(CN3C(CC(C)C)C(=O)N(Cc4cn(CC5CCCCC5)nn4)CCS3(=O)=O)cc2)cc1 (configuration not stated) | – | 9.2 µM (active)
8 | COc1ccccc1C(=O)N/C(=C/c1ccc2c(c1)OCO2)C(=O)Nc1cccc(C(=O)O)c1 | -8.86% (inactive) | –
9 | COc1ccc(NC(=O)c2sc3nc(C)nc(N4CCN(c5ccccn5)CC4)c3c2C)c(OC)c1 | – | 11.6 µM (active)
10 | C=CCNC(=O)c1cc(-c2ccccc2O)on1 | -29% (inactive) | –
11 | COc1cccc(/C=C/C(=O)OCC(=O)N2CCCc3ccccc32)c1 | 1.84% (inactive) | –
12 | O=C(Nc1ccc(-n2ccnc2P(=O)(O)c2ccccc2)cc1)c1ccccc1Br | -25.4% (inactive) | –
13 | Cc1cc(C)c2[nH]c(=O)c(C(c3nnnn3Cc3ccc4c(c3)OCO4)N3CCCC3)cc2c1 (configuration not stated) | – | 2.31 µM (active)
14 | CSCCC1NC2(C(=O)Nc3ccc(Cl)cc32)[C@@H]2C(=O)N(C3CCCC3)C(=O)[C@H]12 (some centres not stated) | – | 20.6 µM (active)
15 | COCCN(C(=O)C(C)N1C(=O)c2ccccc2C1=O)c1c(N)n(CC(C)C)c(=O)[nH]c1=O (configuration not stated) | 2.24% (inactive) | –
16 | CSc1ncnc2c1ncn2CCCNCc1cccs1 | -4.56% (inactive) | –
17 | COc1cccc(COC(=O)C2CCN(S(=O)(=O)c3ccc(Cl)cc3)CC2)c1OC | -25.1% (inactive) | –
18 | CC(=O)Nc1ccccc1C(=O)C(=O)Nc1ccc(F)cc1 | 2.57% (inactive) | –
19 | COc1ccc(NC(=O)CCNC(=O)Cn2cnc3sc4c(c3c2=O)CCCC4)cc1OC | -4.24% (inactive) | –
20 | Cc1ccc2nc(CN3CCN(S(=O)(=O)c4ccc(C)c(C)c4)CC3)oc2c1 | -19.3% (inactive) | –
21 | CC1=NN(c2ccc(Cl)c(C(=O)O)c2)C(=O)/C1=C/c1ccc(-c2ccccc2[N+](=O)[O-])o1 | 2.39% (inactive) | –
22 | COc1cccc(-c2ccc(C#N)c(SCC(=O)NCCc3ccc(Cl)cc3)n2)c1 | -8.31% (inactive) | –
23 | CCCN(Cc1cc2cccc(C)c2[nH]c1=O)S(C)(=O)=O | 9.52% (inactive) | –
24 | C[C@H](NC(=O)c1[nH]cnc1C(=O)Nc1nccs1)c1ccccc1 | -19.2% (inactive) | –
25 | CC(C)(c1ccccc1)c1ccc(OCCN)cc1 | – | 11.6 µM (active)
26 | O=C(C1CCCO1)N1CCC(c2nc3ccccc3[nH]2)CC1 (configuration not stated) | -4.09% (inactive) | –

Row | Compound | activity change, negative = growth inhibition | Potency
27 | Cc1cc(NC(=O)COc2ccc([N+](=O)[O-])cc2)no1 | -27.2% (inactive) | –
28 | Cc1ccc2nc(-c3cccc(Br)c3)cc(C(=O)Nn3cnnc3)c2c1 | 6.51% (inactive) | –
29 | COCCN(CCOC)S(=O)(=O)c1ccc(C(=O)Nc2nc3c(s2)CCc2ccccc2-3)cc1 | – | 13 µM (active)
30 | CCN1CCN(C(=O)C2(NC(=O)Nc3cccc(F)c3)CCCCC2)CC1 | -18.3% (inactive) | –
31 | O=C(OCCN1CCOCC1)C1(c2ccccc2)CCCCC1 | – | inactive and 26.6 µM (active)
32 | Cc1ccc(OCC(=O)Nc2cccc3c2CCCC3)cc1C | -27% (inactive) | –
33 | Cc1cc(C)c[n+](-c2nc3ccccc3nc2[N-]S(=O)(=O)c2cccs2)c1 | 1.57% (inactive) | –
34 | O=[N+]([O-])c1cccc(/C([O-])=C(/C(=S)Nc2ccccc2F)[n+]2ccccc2)c1 | 2.94% (inactive) | –
35 | COc1ccc(-c2n[nH]c3c2CN(C(=O)c2ccc(F)cc2)CC3)cc1 | -17.6% (inactive) | –
36 | O=C(NC1=NCCS1)c1ccc(Cl)s1 | 3.11% (inactive) | –
37 | COc1ccccc1OCC(=O)OCn1c(SC)nnc(C)c1=O | -7.86% (inactive) | –
38 | CC(C)C(=O)N1c2ccccc2NC2=C(C(=O)CCC2)C1c1ccc(N(C)C)cc1 (configuration not stated) | -9.38% (inactive) | –
39 | CC(=O)c1sc(N/N=C\c2ccc(C)cc2)nc1C | -6.34% (inactive) | –
40 | O=C(COC(=O)CNC(=O)C1CCCCC1)NCc1ccccc1 | -19.7% (inactive) | –
41 | CSCC[C@H](NC(=O)NCCc1ccc(F)cc1)C(=O)O | -4.91% (inactive) | –
42 | COC(=O)c1ccccc1NC(=O)CSc1nc2c(c(=O)[nH]1)CCC2 | 5.57% (inactive) | –
43 | COc1ccc(C(=O)OCC(=O)NCCCc2ccccc2)cc1OC | -25.8% (inactive) | –
44 | O=S(=O)(Nc1ccccn1)c1cccc(S(=O)(=O)c2ccc(Cl)cc2)c1 | -14% (inactive) | –
45 | N#Cc1cccc(CSc2ncnc(N)n2)c1 | -16.2% (inactive) | –
46 | Cn1cc(CNC(=O)c2ccc(OC3CCN(Cc4ccccn4)CC3)cc2)cn1 | -13% (inactive) | –
47 | Cc1nn(Cc2ccccc2)c(C)c1CNC(=O)c1ccc(F)c(S(=O)(=O)N2CCOCC2)c1 | -29.9% (inactive) | –
48 | O=C(COc1ccc(S(=O)(=O)NCc2ccccc2)cc1)N1CCOCC1 | -18.6% (inactive) | –
49 | CCOc1cc(C(C(=O)NCC2CCCO2)N(C(=O)Cn2nnc3ccccc32)c2cccc(OC)c2)ccc1O (configuration not stated) | -7.52% (inactive) | –
50 | COC(=O)/C=C(\Oc1ccccc1)C1(O)CCCCC1 | -6.36% (inactive) | –
51 | O=C(NCCCN1CCOCC1)c1cnn2c(-c3ccccc3)cc(-c3ccccc3)nc12 | – | 20.6 µM (active)
52 | Cc1ccc2nc(S(=O)(=O)O)[nH]c2c1 | 4.87% (inactive) | –

Row | Compound | activity change, negative = growth inhibition | Potency
53 | COC(=O)c1cccc(N(CC(=O)NCC2CCCO2)C(=O)CCC(=O)Nc2cc(C)on2)c1 (configuration not stated) | -22.2% (inactive) | –
54 | O=C(N/N=C\c1cccc(Br)c1)c1ccccc1-n1cccc1 | -14% (inactive) | –
55 | COc1cc(/C=C/CNC[C@H]2O[C@@H](n3cnc(C(N)=O)n3)[C@H](O)[C@@H]2O)ccc1O | -8.27% (inactive) | –
56 | CCOc1ccc(CCNC(=O)COC(=O)C2CCN(S(=O)(=O)c3ccccc3)CC2)cc1OCC | -10.6% (inactive) | –
57 | Cc1nc(N2CCCC2C(=O)O)c2oc3ccccc3c2n1 (configuration not stated) | 1.8% (inactive) | –
58 | Cc1ccc(NC(=O)c2ccn(C(=O)Nc3ccccc3)n2)c(C)c1 | -5.12% (inactive) | –
59 | CN(C)Cc1c(C#N)c2ccccc2n1C | -1.73% (inactive) | –
60 | COc1ccc(NC(=O)c2sc3nc[nH]c(=O)c3c2C)cc1 | -20.4% (inactive) | –
61 | CNC(=O)c1ccsc1NC(=O)c1ccc(S(=O)(=O)N2CCc3ccccc32)cc1 | – | 18.4 µM (active)
62 | COc1ccc(C(C(=O)NC(C)(C)C)N(C(=O)Cn2nnc3ccccc32)c2ccc(C(C)=O)cc2)cc1O (configuration not stated) | -0.0142% (inactive) | –
63 | CCOC(=O)Cc1cc(=O)[nH]c(/N=C(\N)Nc2ccc(OC)cc2)n1 | -6.58% (inactive) | –
64 | O=C(NCCC1CCCCN1S(=O)(=O)c1ccccc1)C(=O)NCC1CCCO1 (configuration not stated) | 4.61% (inactive) | –
65 | CCc1cc(CNC(=O)CC2C(=O)NCCN2CC2CCCCC2)on1 (configuration not stated) | 13.8% (inactive) | –
66 | CC1CCN(C(=O)c2cccc(S(=O)(=O)N3CCCc4ccccc43)c2)CC1 | – | 11.6 µM (active)
67 | Cc1ccc(N2NC(=O)/C(=C/C=C/c3ccco3)C2=O)cc1C | -19.4% (inactive) | –
68 | O=C(O)CCCCCCCCc1cn(CN2C(=O)c3ccccc3C2=O)nn1 | – | inactive
69 | COc1ccccc1NC(=O)C1=C(C)NC(=O)NC1c1ccc(C)s1 (configuration not stated) | -13.6% (inactive) | –
70 | CCOc1ccc(-n2c(SCC(N)=O)nnc2-c2ccco2)cc1 | -102% (inactive) | –
71 | C=CCn1c(SCC(=O)NC(=O)Cc2ccccc2)nc2ccccc2c1=O | 1.77% (inactive) | –
72 | CCOC(=O)C1CCN(C(=O)Cn2nc(C)c3c(C)n(-c4ccccc4)nc3c2=O)CC1 | 6.57% (inactive) | –
73 | Cc1ccc(S(=O)(=O)n2cccc2CO)cc1 | -3.56% (inactive) | –
74 | CCC1CCC/C1=N\NC(=O)c1ccc(Cl)cc1 (configuration not stated) | -9.86% (inactive) | –
75 | CCOc1ccc(NC(=O)c2ncoc2-c2ccco2)cc1 | -37.2% (inactive) | –
76 | O=C(NCc1ccccc1)C1CCN(C(=O)Cc2ccccc2)CC1 | -10.3% (inactive) | –
77 | O=C(NCc1nnc(SCC(=O)N2CCC(Cc3ccccc3)CC2)o1)c1ccco1 | -3.4% (inactive) | –
78 | O=C(c1ccc(Br)o1)N(c1ccccn1)C1CCCCC1 | – | 23.1 µM (active)

Row | Compound | activity change, negative = growth inhibition | Potency
79 | CCOC(=O)C(C)n1cnc2c(nnn2-c2ccc(F)cc2)c1=O (configuration not stated) | -10.3% (inactive) | –
80 | COc1ccc(/C=N\NC(=O)c2sc(N)nc2C)cc1OC | -17.5% (inactive) | –
81 | CCOC(=O)c1c(C)oc(C)c(C(=O)OCC)c1=O | 2.36% (inactive) | –
82 | CCOC(=O)N1CCN(c2cc(C)c([N+](=O)[O-])cc2F)CC1 | – | 16.4 µM (active)
83 | CCOC(=O)c1cccc(NC(=O)CCc2c(C)nc3ncnn3c2C)c1 | 2.02% (inactive) | –
84 | CC1(C)Oc2ccc3ccc(=O)oc3c2/C(=N/O)C1=O | 8.39% (inactive) | –
85 | Cc1cn(C)c(=O)n(C)c1=O | 12.7% (inactive) | –
86 | O=C(CN1CCCSc2ccccc21)N1CCN(S(=O)(=O)c2ccccc2)CC1 | -21.5% (inactive) | –
87 | CCCCOc1ccc(-c2ncc(C(=O)OCC)c(N)n2)cc1 | -18.9% (inactive) | –
88 | COc1ccc(C23NCCN2C(=O)c2ccccc23)cc1 (configuration not stated) | 11% (inactive) | –
89 | CCC(=O)c1ccc(N2CCN(C(=O)c3cc([N+](=O)[O-])ccc3F)CC2)c(F)c1 | – | 16.4 µM (active)
90 | Cc1cccc(N(CC(O)CN(C)C)S(=O)(=O)c2ccccc2)c1 (configuration not stated) | -22.2% (inactive) | –
91 | CCCNC(=O)C1(C)CCCN(Cc2cccc(C(F)(F)F)c2)C1 (configuration not stated) | – | 25.9 µM (active)
92 | COc1ccc(C(=O)NCC(=O)N/N=C/c2ccc([N+](=O)[O-])o2)cc1OC | – | 5.17 µM (active)
93 | Cc1cc(SCc2c(F)cccc2Cl)nc(=O)[nH]1 | -21.7% (inactive) | –
94 | Cc1nc2sc(C(c3ccco3)N3CCOCC3)c(O)n2n1 (configuration not stated) | -7.01% (inactive) | –
95 | Cc1ccc(S(=O)(=O)n2nc(C)c(S(=O)(=O)N3CCCCCC3)c2C)cc1 | -4.52% (inactive) | –
96 | c1ccc(Cc2c(-c3ccco3)nc3c4ccccc4ccn23)cc1 | – | 20.6 µM (active)
97 | COc1ccc(-c2nc3cnc(Oc4ccccc4)nc3n(Cc3cccs3)c2=O)cc1 | -4.39% (inactive) | –
98 | COc1cc(OC)cc(-c2nc(=S)n3ccsc3n2)c1 | -0.435% (inactive) | –
99 | CC1Cc2ccccc2N1CC(=O)Nc1ccc(S(N)(=O)=O)cc1 (configuration not stated) | -10.1% (inactive) | –
100 | COc1ccc(CC(=O)Nc2c3c(nn2-c2cccc(Cl)c2)CS(=O)C3)cc1 (configuration not stated) | -24.1% (inactive) | –
101 | Cc1cc(N2CCN(c3ccc(F)cc3)CC2)n2ncnc2n1 | – | 16.4 µM (active)
102 | COc1cc(OC)c(S(=O)(=O)Nc2ccccc2C(=O)O)cc1S(=O)(=O)Nc1ccccc1C(=O)O | 18.3% (inactive) | –
